# Measured values taken from PubChem BioAssay (NCI).
# This is part of a sample that, as a whole, favours compounds with a hit. Of some 83,000 tested, about 20% had one in any assay.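 Method: cells in 96-well plates; compound added at one concentration; 48 h incubation; percent growth measured; values under 10 scored active.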 A number with no mark means an inactive call. Active and inactive are the calls of the source.
# Test system: MDA-MB-468 breast
# Assay: NCI-60 one-dose screen, 48 h (100 = growth as untreated, 0 = no growth, -100 = all killed)
# Settings: 10 µM unless noted
row,Structure (SMILES),growth
1,COc1ccc(C(=O)c2no[n+]([O-])c2C(=O)c2ccc(OC)cc2)cc1,-88.4% (active)
2,COc1ccc(OC)c2c1C(=O)CC2C (stereo not drawn),99.6%
3,COc1cc2ncnc(Nc3ccc(F)c(Cl)c3)c2cc1OCC(=O)N1CCN(c2ccccc2)CC1,-17.5% (active)
